Results on 40 compounds are retold here after ChEMBL document CHEMBL4513146, “CO-ADD screening of Karazin Kharkiv National University (Ukraine) compounds”.

The structures appear in SMILES notation. Results with a measured potency or affinity are listed apart.

The assay has as its system Escherichia coli. The settings on record: Concentration 32 ug.mL-1;; ASSAY_TEST Inhibition of Bacterial Growth; detection method Absorption (OD600); MEDIA CAMHB; plate type 384well; NBS; CORNING #3640; time 18 hr.
Take `Cc1ccc(-c2cc3c4nnc(CCC(=O)NCc5ccc(F)c(Cl)c5)n4ccn3n2)cc1C`: the Inhibition is -0.93%.

In the case of `CCCCc1ccc(NC(=O)Cn2nc3c(SC4CCCCC4)nccn3c2=O)cc1`, the Inhibition is listed as -6.08%. Then `Cc1cccc(C)c1NC(=O)Cn1nc2c3cc(-c4ccc(Cl)cc4)nn3ccn2c1=O`, with -1.58%. To `Cc1ccc(C)c(-c2cc3c4nnc(SCC(=O)Nc5cccc(Br)c5)n4ccn3n2)c1` belongs -9.35%; to `Cc1nnc2c(SCC(=O)Nc3ccc(Br)cc3F)nc3ccccc3n12`, -10.05%. Then `CCOC(=O)c1ccc(NC(=O)Cn2nc3ccc(SCc4ccc(Cl)cc4)nn3c2=O)cc1`, with -11.17%; and `CCc1nnc2c(S(=O)(=O)N(Cc3cccc(OC)c3)c3ccc(F)cc3)cccn12`, with -8.61%; and `Cc1cccc(NC(=O)Cn2nc3ccc(SC(C)(C)C)nn3c2=O)c1`, with -1.06%. Turning to `O=C(CSc1nnc2c(=O)n(-c3cccc(F)c3)ccn12)Nc1ccc(Br)cc1F`, the Inhibition is recorded as -1.22%. Then `COc1ccccc1-n1ccn2c(SCC(=O)c3ccc(C)cc3C)nnc2c1=O`, with -10.12%; and `COc1ccc(-c2cc3c4nnc(SCC(=O)Nc5ccc(OC)c(Cl)c5)n4ccn3n2)cc1`, with -2.1%; and `COc1ccc(NC(=O)Cn2nc3ccc(SC(C)(C)C)nn3c2=O)cc1OC`, with 2.49%. Consider `CCOc1ccc(-n2ccn3c(SCC(=O)c4ccc(C)cc4C)nnc3c2=O)cc1`, for which the Inhibition is -6.14%.

On to `COc1ccc(N(Cc2cccc(C)c2)S(=O)(=O)c2ccc3nnc(C)n3c2)cc1`, for which the Inhibition is -2.14%.

Consider `O=C(CSc1nnc2c(=O)n(-c3ccc(F)c(F)c3)ccn12)c1c[nH]c2ccccc12`, for which the Inhibition is listed as -5.88%. Then `O=C(Cn1nc2c(N3CCOCC3)nccn2c1=O)Nc1ccc(Br)cc1F`, with 2.9%; and `COc1ccc(NC(=O)Cn2nc3ccc(-c4ccc(Cl)cc4)nn3c2=O)cc1OC`, with -4.63%; and `CCc1ccc(NC(=O)Cn2nc3c(Sc4ccccc4)nccn3c2=O)cc1`, with -4.33%. To `CCc1ccccc1NC(=O)Cn1nc2cc(C)nc(Nc3ccc(F)cc3)n2c1=O` belongs -2.85%; to `Cc1nnc2ccc(S(=O)(=O)N(Cc3cccc(F)c3)c3ccc(F)cc3)cn12`, -11.39%; to `Cc1ccc(CNC(=O)CSc2nnc3c4cc(-c5ccc(F)cc5)nn4ccn23)cc1`, -2.28%. Take `COc1cccc(CNC(=O)CSc2nnc3c(=O)n(-c4ccc(F)cc4)ccn23)c1OC`: the Inhibition worked out at 2.01%. To `Cc1cccc(NC(=O)CSc2nnc3c4cc(-c5ccccc5)nn4ccn23)c1C` belongs -6.36%; to `CCOC(=O)c1ccc(NC(=O)Cn2nc3c(N4CCOCC4)nccn3c2=O)cc1`, -3.52%. Consider `Cc1ccc(F)cc1NC(=O)CSc1nc2ccccc2n2c(C(C)C)nnc12`, for which the Inhibition is -3.01%. Then `CCC(Sc1nnc2c(=O)n(-c3cccc(OC)c3)ccn12)C(=O)Nc1cc(C)ccc1C` (stereo not given), with -5.33%; and `CCCCN(C)c1ccc2nnc(CCc3nc(-c4cc(OC)cc(OC)c4)no3)n2n1`, with -4.97%.

Regarding `COc1ccc(CN(c2ccc(F)cc2)S(=O)(=O)c2cccn3cnnc23)cc1F`, the Inhibition is on record as -4.31%. To `CC(C)(C)Sc1ccc2nn(CC(=O)Nc3ccccc3C(F)(F)F)c(=O)n2n1` belongs -2.49%; to `COc1ccc(NC(=O)Cn2nc3ccc(SC(C)C)nn3c2=O)cc1OC`, 0.47%; to `Cc1cccc(NC(=O)c2ccc3nnc(SCC(=O)Nc4ccc(Br)cc4)n3c2)c1`, 0.25%. Then `CC(C)c1ccc(NC(=O)Cn2nc3ccc(SCc4ccc(Cl)cc4)nn3c2=O)cc1`, with -6.33%; and `Cc1cccc(N(Cc2ccccc2F)S(=O)(=O)c2ccc3nncn3c2)c1`, with -5.15%; and `O=c1c2sccc2n2c(=O)n(Cc3ccc(Cl)cc3)nc2n1Cc1cccs1`, with -9.25%. Then `N#Cc1cccc(NC(=O)Cn2nc3c4cc(-c5ccc(Cl)cc5)nn4ccn3c2=O)c1`, with -5.31%. As to `Cc1cccc(N(Cc2ccc(F)cc2)S(=O)(=O)c2cccn3c(C)nnc23)c1`, the Inhibition is listed as -0.37%. Then `Cc1ccc(CNC(=O)Cn2nc3ccc(SCc4ccc(Cl)cc4)nn3c2=O)cc1`, with -2.92%. To `COC(=O)c1ccc(NC(=O)Cn2c(=O)c3nnc(C(C)C)n3c3ccccc32)cc1` belongs 0.09%; to `COC(=O)c1ccc(NC(=O)Cn2nc3c4cc(-c5ccc(F)cc5)nn4ccn3c2=O)cc1`, 3.19%. Then `CCc1ccccc1Sc1nccn2c(=O)n(CC(=O)Nc3ccc(Br)cc3)nc12`, with 1.96%.
